Measured values taken from PubChem BioAssay AID504834 (National Center for Advancing Translational Sciences (NCATS), 2011).
Among all 320,000 compounds or so, about 22,000 (6.9%) were called active. Roughly 27% stayed inconclusive and do not appear here. The list comes from a sample in which actives are over-represented; it also holds similar structures and randomly drawn compounds. Values without a mark were called inactive. Calls come from the whole dose curve; as a rule, active = well fitted inhibition curve with a large enough effect; inconclusive = small, poorly fitted or top-dose-only effect, or another doubt; inactive = no such curve, though single readings can be large or run the other way.

Test: Primary qHTS for delayed death inhibitors of the malarial parasite plastid, 96 hour incubation
Conditions: P. falciparum luciferase reporter growth; series mostly up to 28.7 µM; activity change, negative = inhibition: at the top concentration
Procedure, shortened: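 Delayed-death screen, second-generation endpoint: infected erythrocytes, 2% hematocrit, 0.05% parasitemia final; 96 hours at 37 C, 5% CO2; luciferase detection reagent; luminescence decrease equals reduced growth.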
% is set by controls: 0 for no effect and ±100 for the full control effect; potency is the fitted concentration of half-maximal effect.

Row | Compound | activity change, negative = inhibition | Potency
1 | Cc1ccc(NC(=O)CCC(=O)c2ccc(Br)cc2)cc1 | 37% | –
2 | CCCCN1C(=O)/C(=C/C=C2/C=Cc3ccccc3N2CC)SC1=S | – | 0.117 µM (active)
3 | O=C(NC1CCCCC1)c1ccc(-c2ccc(Cl)cc2)o1 | 131% | –
4 | CC(OC(=O)C1CC(=O)N(Cc2ccccc2)C1)C(=O)Nc1ccccc1[N+](=O)[O-] (configuration not stated) | 49.9% | –
5 | COc1ccccc1C(=O)NNC(=O)CCN1C(=O)/C(=C\c2ccccc2)SC1=S | -14.8% | –
6 | Cc1nn(-c2ccccn2)c2c1C(c1ccncc1)C1=C(CC(C)(C)CC1=O)N2 (configuration not stated) | – | 5.86 µM (active)
7 | O=C(Cn1nnc(-c2ccccc2)n1)NC(=O)NC1CCCC1 | 16.9% | –
8 | COc1ccc(CN(Cc2ccc(OC)cc2)C(=O)c2cccs2)cc1 | -6.73% | –
9 | Cc1cc(C)cc(N(CC(=O)N2CC=C(c3ccccc3)CC2)S(=O)(=O)c2c(C)noc2C)c1 | – | 6.57 µM (active)
10 | CCOC(=O)Cc1csc(NC(=O)CSc2ccc(Br)cc2)n1 | – | 2.62 µM (active)
11 | C/C(=N\Nc1ccc(S(N)(=O)=O)cc1[N+](=O)[O-])c1cccs1 | 7.59% | –
12 | COC(=O)[C@@H](Cc1ccccc1)NC(=O)NCCc1ccccc1 | 25.5% | –
13 | CCn1cc(C(=O)NCc2ccc3c(c2)OCO3)c2cc(OC)c(OC)cc2c1=O | 12% | –
14 | OC(COc1ccc(F)cc1Cl)CN1CCc2ccccc2C1 (configuration not stated) | 5.53% | –
15 | Cc1ccc(NC(=O)COC(=O)C2C3CC4OC(=O)C2C4C3)cc1Cl (configuration not stated) | 0.766% | –
16 | CCOC(=O)C1=C(C)NC(=S)NC1c1cccs1 (configuration not stated) | 16.8% | –
17 | Cc1ccc(C)c(NC(=O)COC(=O)CSc2ccccc2)c1 | -20.2% | –
18 | CCOC(=O)N1CCN(C(=O)c2ccccc2N(Cc2ccccc2)S(=O)(=O)c2ccc(OC)cc2)CC1 | -7.44% | –
19 | CCc1nc2sc(C(=O)O)c(N)c2c2c1CCCC2 | -8.46% | –
20 | Cc1cccc(NC(=O)N2CCCCCC2)c1C | 95.6% | –
21 | Cc1ccc(NNC(=O)c2c(F)cccc2Cl)cc1Cl | 34.9% | –
22 | COc1cc(NS(=O)(=O)c2ccc(NC(=S)NC(=O)c3ccccc3)cc2)nc(OC)n1 | -7.09% | –
23 | C/C(=N\NC(=O)CC(C)C)c1c(C(F)(F)F)[nH]n(-c2nc3ccccc3s2)c1=O | 0% | –
24 | Cc1cc(C(=O)CSc2nc(N)cc(=O)[nH]2)c(C)n1Cc1ccco1 | -25.3% | –
25 | CCN(CC)Cc1c(C(=O)N/N=C/c2cccc(OCc3ccc(F)cc3)c2)nnn1-c1nonc1N | 7.42% | –
26 | O=C(Nc1nnc(C2CC2)s1)c1ccccn1 | – | 10.4 µM (active)

Row | Compound | activity change, negative = inhibition | Potency
27 | COc1ccc(NS(=O)(=O)c2ccc(N3CCN(CCO)CC3)c([N+](=O)[O-])c2)cc1 | -11.6% | –
28 | Cc1ccc(N2CC(C(=O)N3CCC4(CC3)CC(=O)c3ccccc3O4)CC2=O)cc1C (configuration not stated) | – | 11.7 µM (active)
29 | COc1cccc(N2C(=O)CC(N3CCN(S(=O)(=O)c4ccccc4)CC3)C2=O)c1 (configuration not stated) | -19.2% | –
30 | CCOC(=O)C1=C(COC(=O)[C@H](C)NS(=O)(=O)c2ccccc2F)NC(=O)NC1C (some centres not stated) | -11% | –
31 | CCOC(=O)COc1ccc([N+](=O)[O-])cc1 | – | 0.415 µM (active)
32 | Cc1ccc(OCCNC(=O)CNC(=O)c2ccc(C)c(C)c2)cc1 | 15.4% | –
33 | Cc1onc(-c2ccc(Cl)cc2)c1-c1ccnn1S(=O)(=O)c1ccc(Cl)cc1 | – | 1.17 µM (active)
34 | O=C(O)CCCN1C(=O)C2C3c4ccccc4C(c4ccccc43)[C@@H]2C1=O (some centres not stated) | 9.24% | –
35 | CCCCOC(=O)Cn1c(=O)n(CC(=O)OCCCC)c2cc(C)ccc21 | -23.5% | –
36 | Cc1ccc(-c2nnc(SCC(=O)N/N=C/c3cccs3)n2-c2ccc(C)cc2)cc1 | – | 13.1 µM (active)
37 | COc1ccc(N2CCN(S(=O)(=O)c3cc(Br)cnc3N)CC2)cc1 | 1.5% | –
38 | COc1ccc(COC(=O)NC(C(=O)O)c2ccccc2)cc1 (configuration not stated) | 82% | –
39 | COc1ccc2c(c1)c(C(=O)N/N=C/c1cccs1)c(C)n2C | -10.9% | –
40 | Cc1ccc(-c2nc(CS(=O)CC(=O)N3CCN(c4ncccn4)CC3)c(C)o2)cc1 (configuration not stated) | -21.3% | –
41 | O=C(NCc1ccncc1)c1cccc(NS(=O)(=O)c2ccc(F)c(F)c2)c1 | -14.9% | –
42 | Cc1cc(=O)oc2cc(OCC(=O)Nc3nnc(C4CC4)s3)ccc12 | 24.1% | –
43 | Cc1ccc2nc(-c3cccc(Br)c3)cc(C(=O)Nn3cnnc3)c2c1 | -3.98% | –
44 | O=C(OCc1ccccc1)c1ccc(O)cc1 | 17.2% | –
45 | COc1ccc(Nc2ncnc3sc(-c4ccccc4)cc23)c(OC)c1 | 0% | –
46 | COC(=O)c1cc(OCC(=O)NC2CCCc3ccccc32)cc(C(=O)OC)c1 (configuration not stated) | 4.97% | –
47 | CC(=O)Nc1ccc(NC(=S)NC(=O)/C=C/c2ccccc2)cc1 | 8.73% | –
48 | Cc1cc(C)c(NC(=O)CN2C(=O)NC(Cc3ccccc3)C2=O)c(C)c1 (configuration not stated) | 11% | –
49 | CCn1c(=O)c(=O)n(CC)c2cc(N3CCCCC3)c(NC(=O)c3ccc(Cl)cc3)cc21 | 16.3% | –
50 | O=C1CN(C(=O)CN2C(=O)NC3(CCCCC3)C2=O)c2ccccc2N1 | – | 14.7 µM (active)
51 | O=C(Nc1ccc2oc(-c3ccc4ccccc4c3)nc2c1)c1cccs1 | – | 4.65 µM (active)
52 | CCc1sc(C(=O)N2CCN(CC(=O)Nc3cccc(F)c3)CC2)cc1C | -79.8% | –
